From PubChem BioAssay
Compounds with a hit are over-represented: about 9.3% of the library has one in this group of screens.
FMDV inh: foot and mouth disease virus antiviral activity | FMDV antiviral cell-based qHTS | Potency, µM (highest dose often 57.9 µM), inactives show at the top dose activity change, negative = inhibition, hits mostly inhibitors | 1.2% of 410,000 active; calls by dose curve; tested in HEK293T cells; note: read-out not given here; potency is the fitted concentration of half-maximal effect; nearly all actives have a fitted effect of over 45% in size
Sm TGR block: S. mansoni TGR enzyme inhibition; Q962Y6; purified TGR, DTNB reduction, TNB absorbance 405 nm; Potency, µM (top dose mostly 114 µM), without a hit: at the top dose activity change, negative = inhibition, actives largely listed as inhibitors; 3% of 360,000 active; AID 485364; note: potency is the fitted concentration of half-maximal effect; nearly all actives have a fitted effect of over 60% in size
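TGR 20 nM + NADPH 100 uM (dispensed conc.), cpd preinc 15 min RT; start with NADPH (500 uM addition) then DTNB (15 mM addition). Kinetic TNB absorbance, 405 nm filter. Four-parameter Hill fit across titration.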
Vaccinia mCherry: inhibitors of vaccinia virus infection (mCherry reporter signal); 0.63% of 310,000 active; Vaccinia virus mCherry reporter infection, fluorescence; Potency, µM (top dose mostly 36.5 µM), for the others: top-dose activity change, negative = inhibition, most hits filed as inhibitors; AID 720579; calls by dose curve; tested in A549 cells; note: potency is the fitted concentration of half-maximal effect; nearly all actives have a fitted effect of over 35% in size
HCV inhibitor: HCV inhibition; Huh7.5.1 HCVcc-Cre infection, luciferase reporter, 44 h; Potency, µM (top dose mostly 41.8 µM), without a hit: at the top dose activity change, negative = inhibition, hits mostly inhibitors; 3.4% of 340,000 active; AID 651820; note: potency is the fitted concentration of half-maximal effect
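Compounds are dispensed onto cells plated 4 h earlier at 1,000 per well, with HCVcc-Cre virus (about 0.5 moi) added next. Following 44 h of culture, luminescent signal is measured for 15 sec after 15 min with substrate at room temperature.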
HCMV inh: inhibitors of human cytomegalovirus; activity change, negative = inhibition, % at 57.5 µM; 4.5% of 410,000 active; HFF cells, HCMV-luciferase reporter, 72 h; hits give low values; AID 1259415; in the data active = activity change below about -60%; inconclusive = no clear call, values can overlap the other calls; inactive = above about -39%
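HFF cells seeded 16 h at 37C, treated with compounds, infected with luciferase-reporter HCMV at MOI 1 PFU/cell; luciferase read at 72 h post infection, normalized to buffer-only and Salinomycin controls.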
Vaccinia Venus: inhibitors of vaccinia virus (Venus reporter) | 0.46% of 330,000 active | Vaccinia virus Venus reporter expression, fluorescence | AID 720580 | Potency, µM (highest dose often 36.5 µM), without a hit: at the top dose activity change, negative = inhibition, most hits filed as inhibitors; calls by dose curve; tested in A549 cells; note: potency is the fitted concentration of half-maximal effect; nearly all actives have a fitted effect of over 30% in size
The depositor's hits bear a star; [ ] = dose if it differs, or a comment. Unless noted, calls come from the whole dose curve; as a rule, active = well fitted curve in the direction sought with a large enough effect; inconclusive = small, poorly fitted or top-dose-only effect, or another doubt; inactive = no such curve, though single readings can be large; an effect the other way counts as inactive or inconclusive. % is set by controls: 0 for no effect and ±100 for the full control effect.

`O=C(NCCCN1CCCCC1)c1ccc2c(c1)NC(=O)c1ccccc1S2` gave FMDV inh -9.1%, Sm TGR block 2.5%, HCV inhibitor 10µM* and HCMV inh -34.7.
For O=[N+]([O-])C(=C1Nc2ccccc2N1)C(Cl)=C(Cl)Cl the results were FMDV inh inconclusive, Sm TGR block 3.16µM*, HCV inhibitor -9.1% and HCMV inh 31.0.
COc1cccc(Nc2nc(-c3ccccc3O)nc3ccccc23)c1 was read as FMDV inh -29.4%, Sm TGR block 5.1%, HCV inhibitor inconclusive and HCMV inh 20.2.
Screening Cc1cc(C)c2nc(C)cc(Nc3cccc(C(=O)O)c3)c2c1 returned FMDV inh -4.2%, Sm TGR block 7.3%, Vaccinia mCherry inactive, HCMV inh -5.3 and Vaccinia Venus -5.9%.
`Cc1ccc(S(=O)(=O)N2CCC(C(=O)N3CCc4ccccc43)CC2)cc1C` gave FMDV inh 6.9%, Sm TGR block 0.8%, Vaccinia mCherry -11.0%, HCV inhibitor 6.4%, HCMV inh inconclusive and Vaccinia Venus -2.4%.
Screening Cc1ncoc1C(=O)N1CCOc2ccc(CN3CCN(c4ccccn4)CC3)cc2C1 returned FMDV inh -17.1%, Vaccinia mCherry -10.5% and Vaccinia Venus -8.6%.
Screening COc1ccc(OC)c2sc(NC(=O)c3ccc(Cl)s3)nc12 returned FMDV inh 0.0%, Sm TGR block 3.5%, Vaccinia mCherry -15.9%, HCV inhibitor 7.5%, HCMV inh -8.1 and Vaccinia Venus inconclusive.
Screening COc1ccc(C2C3=C(CC(C)(C)CC3=O)N(C)C3=C2C(=O)CC(C)(C)C3)cc1 returned FMDV inh 7.8%, Sm TGR block 3.1%, Vaccinia mCherry -10.3%, HCV inhibitor -7.6%, HCMV inh 5.7 and Vaccinia Venus -7.7%.
`CCOC(=O)[C@]12Cc3cc(Cl)ccc3[C@H]1N(C1CCCCC1)C(=O)c1cc(OC)ccc12` gave FMDV inh 2.24µM*, Vaccinia mCherry inconclusive, HCMV inh -103.8* and Vaccinia Venus 3.55µM*.
`CCCCCCN1C[C@H](n2cc(-c3ccc(F)cc3)nn2)[C@@H](O)C[C@@H]1c1ccc(Cl)cc1` gave FMDV inh -5.7%, Vaccinia mCherry inconclusive, HCMV inh -102.4* and Vaccinia Venus 14.1µM*.
`Cc1c(NC(=O)c2ccccc2NS(=O)(=O)c2ccc(Br)cc2)c(=O)n(-c2ccccc2)n1C` gave FMDV inh 6.0%, Sm TGR block 5.7%, HCV inhibitor 29.0% and HCMV inh 51.2.
Screening O=C(/C=C/c1ccc2ccccc2n1)N1CCN(S(=O)(=O)c2ccc(F)cc2)CC1 returned FMDV inh inconclusive, Sm TGR block 6.4%, HCV inhibitor -21.6% and HCMV inh -80.1*.
COc1cccc(/C=C/c2nc(S(=O)(=O)c3ccccc3)c(N(C)C)o2)c1 was read as FMDV inh -8.0%, Sm TGR block inconclusive, HCV inhibitor 2.5% and HCMV inh 55.2.
Screening Cc1ccc(N2CC(C(=O)NCCC(C)C)CC2=O)cc1 (stereo not drawn) returned FMDV inh -9.0%, Sm TGR block -5.2%, Vaccinia mCherry -11.2%, HCV inhibitor -1.3%, HCMV inh -4.5 and Vaccinia Venus -2.1%.
For O=C(O)c1cccc(-n2c(/C=C/c3cccc([N+](=O)[O-])c3)nc3ccccc3c2=O)c1 the results were FMDV inh -2.3%, Sm TGR block -9.4%, Vaccinia mCherry inactive, HCV inhibitor 2.4%, HCMV inh -7.4 and Vaccinia Venus -10.4%.
`Cc1ccc(Cn2c(=N)c(C(=O)NCc3ccco3)cc3c(=O)n4ccccc4nc32)cc1` gave FMDV inh -1.5%, Sm TGR block -22.7%, Vaccinia mCherry 11.4%, HCV inhibitor 11.2µM*, HCMV inh 4.6 and Vaccinia Venus 11.4%.
`O=C(NCCCN1CCCCCC1)c1ccc2c(Cl)c3c(nc2c1)CCCC3` gave FMDV inh -5.5%, Sm TGR block inconclusive, Vaccinia mCherry inactive, HCV inhibitor 0.631µM*, HCMV inh inconclusive and Vaccinia Venus inconclusive.
Screening CCC1CCc2sc(C(=O)OCC(=O)N(CCOC)c3c(N)n(Cc4ccccc4)c(=O)[nH]c3=O)cc2C1 (stereo not drawn) returned FMDV inh -3.6%, Sm TGR block -9.8%, Vaccinia mCherry -22.1%, HCV inhibitor inconclusive, HCMV inh -21.1 and Vaccinia Venus -29.9%.
Screening O=C(O)c1cccc(Nc2nc(-c3ccc([N+](=O)[O-])cc3)nc3ccccc23)c1 returned FMDV inh -7.9%, Sm TGR block 1.0%, HCV inhibitor 0.2% and HCMV inh -70.8*.
`CCc1ccc(S(=O)(=O)NCCc2csc3nc(-c4ccccc4)nn23)s1` gave FMDV inh 18.2%, Sm TGR block 5.1%, Vaccinia mCherry -0.6%, HCMV inh -78.9* and Vaccinia Venus -14.6%.
`O=C(Nc1ccc(N2CCN(C(=O)c3ccccc3)CC2)cc1)c1cc2ccccc2o1` gave FMDV inh 14.1µM*, Sm TGR block -3.6%, HCV inhibitor inconclusive, HCMV inh -65.9* and Vaccinia Venus inconclusive.
N#Cc1ccc(OCC(=O)NCCc2ccc(S(N)(=O)=O)cc2)cc1 was read as FMDV inh 10.7%, Sm TGR block 5.6%, HCV inhibitor 11.5%, HCMV inh -80.3* and Vaccinia Venus -8.1%.
`O=C(O)c1cc(S(=O)(=O)N2CCCC2)ccc1Br` gave FMDV inh -18.9%, Sm TGR block -0.5%, HCV inhibitor 22.1% and HCMV inh -36.0.
O=C(CCl)NCCN1C(=O)S/C(=C\c2cccnc2)C1=O was read as FMDV inh -27.0%, Sm TGR block 39.8µM*, Vaccinia mCherry inconclusive, HCV inhibitor -14.3%, HCMV inh -77.0* and Vaccinia Venus inconclusive.
For COc1ccc(CNC(=O)c2cccc(S(=O)(=O)N3CCN(c4ccc(F)cc4)CC3)c2)cc1 the results were FMDV inh -19.9%, Sm TGR block 2.5%, Vaccinia mCherry -22.2%, HCV inhibitor 7.08µM*, HCMV inh inconclusive and Vaccinia Venus -23.3%.
Screening COc1cc(C(=O)NC2CCN(C)CC2)ccc1Nc1ncc2c(n1)N(C1CCCC1)CCC(=O)N2C(C)C returned FMDV inh -1.1%, Vaccinia mCherry inconclusive, HCV inhibitor 27.8%[8.37 µM] and Vaccinia Venus inconclusive.
`C/C(=N\N=C1\NC(=O)C(CC(=O)Nc2ccc(C)c(Cl)c2)S1)C(C)C` (stereo not drawn) gave FMDV inh -20.2%, Sm TGR block 4.1%, Vaccinia mCherry -5.8%, HCV inhibitor -3.6%, HCMV inh 22.7 and Vaccinia Venus -12.2%.
Screening COc1ccc(C2=CC(c3ccc(Cl)cc3)n3cnnc3N2)cc1OC (stereo not drawn) returned FMDV inh 35.8%, Sm TGR block 25.1µM*, Vaccinia mCherry inconclusive, HCV inhibitor -4.3%, HCMV inh 0.3 and Vaccinia Venus -23.0%.
